This passage reports outcome, Potency and max activation results from PubChem BioAssay (Tox21).

Assay [1] addresses Thyrotropin receptor (Homo sapiens) (UniProt P16473). Briefly: qHTS assay to identify small molecule antagonists of the thyroid stimulating hormone receptor (TSHR) signaling pathway (AID 1259385; calls by dose curve; further: nearly all actives have a fitted effect of over 20% in size). The procedure, abridged:
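Antagonist mode: compound-treated TSHR-expressing HEK293 cells were stimulated with 1.5 ng/mL TSH (final) in presence of Ro20-1724 for 30 min at RT. HTRF cAMP detection after 1 h; each compound tested at 15 concentrations, triplicate.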
(qHTS replaces the single test concentration by a dilution series.)

The nature of assay [2]: qHTS assay to identify small molecule agonists of the estrogen receptor alpha (ER-alpha) signaling pathway in the presence of an antagonist - cell viability counter screen (AID 1259386).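 Further: series mostly up to about 92 µM; cells exposed to compounds for 22 h at 37 °C before the viability read; nearly all actives have a fitted effect of over 30% in size.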 The procedure, abridged: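 The test measures whether compounds kill ER-alpha reporter cells (VM7Luc4E2) under antagonist co-treatment (ICI-182,780, 10.0nM). Fluorescence from CellTiter-Fluor is read after a 22hr exposure.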

Assay [3] can be described thus: qHTS assay to identify small molecule antagonists of the progesterone receptor (PR) signaling pathway - cell viability counter screen (AID 1346798). Further: series mostly up to about 92 µM; nearly all actives have a fitted effect of over 50% in size. A digest of the protocol: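 ATP content as viability readout: CellTiter-Glo luminescence, 30 min room temperature, in PR-UAS-bla HEK293T cells after 16 hr compound/R5020 treatment at 37C and 5% CO2.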
The nature of assay [4]: qHTS assay to identify small molecule agonists of the progesterone receptor (PR) signaling pathway - cell viability counter screen (AID 1346799; calls by dose curve; further: nearly all actives have a fitted effect of over 45% in size). The procedure, abridged: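 Cytotoxicity in PR-bla HEK293T cells: 16 h compound, 37C; CellTiter-Glo added post-FRET read; luminescence after 30 min RT.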
Assay [5] is described as follows: qHTS assay to identify small molecule antagonists of the TGF-beta/Smad signaling pathway - cell viability counter screen (AID 1346824). Further: nearly all actives have a fitted effect of over 50% in size. The procedure, abridged: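 Cytotoxicity counter-screen run in the same wells as the beta-lactamase Smad reporter read: CellTiter-Glo luminescence after 30 min at room temperature. HEK 293T SBE-bla cells had 5 hr compound exposure at 37 C with TGF-beta1 (0.25 ng/mL stock).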

Assay [6] is described as follows: qHTS assay to identify small molecule agonists of the TGF-beta/Smad signaling pathway (AID 1346859; active means well fitted activation curve with a large enough effect in the signal ratio in the repeat runs, not every such curve was filed as active; the % refers to the signal ratio; further: series mostly up to about 77 µM). The procedure, abridged: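 Stable Smad binding element-beta-lactamase HEK 293T cells; 5 hr compound exposure at 37 C under 5% CO2; 2 hr room-temperature substrate step; fluorescence excited at 405 nm, collected at 460 nm and 530 nm.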
Assay [7] addresses Thyrotropin-releasing hormone receptor (Homo sapiens) (UniProt P34981). Briefly: qHTS assay to identify small molecule antagonists of the thyrotropin-releasing hormone receptor (TRHR) signaling pathway (AID 1346877; active means well fitted inhibition curve with a large enough effect in the repeat runs, not every such curve was filed as active; further: series mostly up to about 51 µM). A digest of the protocol: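 Overnight-plated (18 h, 37 °C) HEK293 cells expressing TRHR were dye-loaded 2 h, treated with compound, then stimulated with TRH at 1 nM final. Fluorescence intensity was captured every second for 3 min.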

Assay [8] has the same target. Briefly: qHTS assay to identify small molecule agonists of the thyrotropin-releasing hormone receptor (TRHR) signaling pathway (AID 1346891; calls by dose curve;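 further: HEK293 cells expressing TRHR with calcium dye readout; series mostly up to about 58 µM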). The procedure, abridged: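 In 1536-format, 1500 TRHR-Hek293 cells per well grew 18 h, took up calcium dye for 2 h at 37 °C, received compound, and were read kinetically; 15-point titrations, triplicates.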
Assay [9] in a line: Human pregnane X receptor (PXR) small molecule agonists, qHTS cell viability counter screen (AID 1346977). Further: nearly all actives have a fitted effect of over 50% in size. A digest of the protocol: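 Readout is CellTiter-Fluor fluorescence from PXR-Luc HepG2 cells. Plated cells rested 5hr, then were treated with compounds for 24hr at 37C and 5% CO2, with reagent present during the last hour.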
Assay [10] in a line: Caspase-3/7 induction in HepG2 cells by small molecules, qHTS assay (AID 1346978). Further: nearly all actives have a fitted effect of over 15% in size. A digest of the protocol:
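Caspase-3/7 induction was measured by Caspase-Glo 3/7 luminescence (30 min, room temperature) after a 17 hr compound exposure of wild-type HepG2 cells seeded at 2,000 per well and pre-incubated 5 hr.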

Assay [11] can be described thus: Caspase-3/7 induction in CHO-K1 cells by small molecules, qHTS cell viability counter screen (AID 1346979). Further: nearly all actives have a fitted effect of over 35% in size. Further: potency means the concentration at half of the fitted maximal effect. A digest of the protocol:
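To flag cytotoxic compounds, treated CHO-K1 wild-type cells were given CellTiter-Fluor at 16hr and read fluorescently after 1hr at 37C; the caspase-3/7 luminescence was measured in these same wells.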

A short description of assay [12]: Caspase-3/7 induction in HepG2 cells by small molecules, qHTS cell viability counter screen (AID 1346981). Further: series mostly up to about 92 µM; nearly all actives have a fitted effect of over 30% in size. The procedure, abridged: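 Treatment of HepG2 cells with DMSO-delivered compounds ran 16 hr at 37 C following a 5-hr pre-incubation of 2,000 cells/well. CellTiter-Fluor fluorescence, read after 1 hr, served as the viability measure in a qHTS format.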
The target of assay [13] is Nuclear receptor subfamily 1 group I member 2 (Homo sapiens) (UniProt O75469). Briefly: Human pregnane X receptor (PXR) small molecule agonists, qHTS assay (AID 1346982). Further: nearly all actives have a fitted effect of over 35% in size. Further: potency means the concentration at half of the fitted maximal effect. A digest of the protocol: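 Stable HepG2 line reporting PXR-mediated CYP3A4 expression via luciferase. Treatment: 24 hr with compounds in DMSO at 37 C. Detection: ONE-Glo luminescence.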
Sequence of Nuclear receptor subfamily 1 group I member 2 (Homo sapiens) (O75469 whole entry, looked up): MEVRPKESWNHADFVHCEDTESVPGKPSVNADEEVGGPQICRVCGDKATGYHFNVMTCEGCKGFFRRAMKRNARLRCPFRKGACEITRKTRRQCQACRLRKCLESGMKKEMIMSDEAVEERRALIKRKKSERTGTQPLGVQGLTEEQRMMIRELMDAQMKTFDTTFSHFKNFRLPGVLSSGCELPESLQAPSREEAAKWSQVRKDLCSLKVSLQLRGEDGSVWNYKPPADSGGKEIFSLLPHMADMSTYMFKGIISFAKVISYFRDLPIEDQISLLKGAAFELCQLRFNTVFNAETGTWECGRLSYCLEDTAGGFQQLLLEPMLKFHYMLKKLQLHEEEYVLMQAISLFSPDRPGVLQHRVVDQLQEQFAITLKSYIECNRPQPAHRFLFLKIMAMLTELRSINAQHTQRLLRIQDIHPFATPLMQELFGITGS
Assay [14] addresses Nuclear receptor subfamily 1 group I member 2 (Rattus norvegicus) (UniProt Q9R1A7). Briefly: Rat pregnane X receptor (rPXR) activation by small molecules, qHTS assay (AID 1346983). Further: nearly all actives have a fitted effect of over 20% in size. The conditions noted are these: rPXR luciferase reporter cells, One-Glo luminescence, 24 h; max activation: stronger effect = higher value. The procedure, abridged:
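Luminescent readout (One-Glo luciferase, 30 min room temperature) followed 24 hr compound treatment at 37 C of rPXR cells plated 2,000 per well and preincubated 5hr; qHTS format with compounds delivered in DMSO.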

The target of assay [15] is Nuclear receptor subfamily 1 group I member 2 (Homo sapiens) (UniProt O75469). Briefly: CYP3A4 induction through human pregnane X receptor (PXR) by small molecules, qHTS assay (AID 1346984). Further: nearly all actives have a fitted effect of over 40% in size. A digest of the protocol: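 After 24 h at 37C with compound, DPX-2 cells (HepG2, co-transfected PXR response element and CYP3A4 promoter-luciferase) got 3uM final P450-Glo Luciferin-IPA for 3 h; One-Glo luminescence followed.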

Assay [16] has the same target. Briefly: Human pregnane X receptor (PXR) activation by small molecules, qHTS assay (AID 1346985). Further: nearly all actives have a fitted effect of over 40% in size. The procedure, abridged:
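DPX-2 cells (HepG2 co-transfected with a PXR response element and a CYP3A4-promoter luciferase construct) were seeded at 2,000 per well, rested 5 hr at 37C, then exposed to DMSO-dissolved compounds for 24 hr. Activation was read as luciferase luminescence.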

The target in assay [17] is Progesterone receptor (Homo sapiens) (UniProt P06401). Briefly: qHTS assay to identify small molecule agonists of the progesterone receptor (PR) signaling pathway (AID 1346784; calls by dose curve; further: nearly all actives have a fitted effect of over 30% in size). A digest of the protocol:
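Using charcoal-stripped serum (2%) to limit endogenous steroids, PR-UAS-bla HEK 293T cells received compounds for 16 hr at 37C after 6 hr plating; beta-lactamase FRET fluorescence was recorded following 2 hr substrate loading at room temperature.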

The target is the same in assay [18]. Briefly: qHTS assay to identify small molecule antagonists of the progesterone receptor (PR) signaling pathway (AID 1346795; active means well fitted inhibition curve with a large enough effect in the signal ratio in the repeat runs, not every such curve was filed as active; the % refers to the signal ratio; further: potency means the concentration at half of the fitted maximal effect). A digest of the protocol: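 Inhibition of R5020-induced (1 nM final) beta-lactamase reporter signal in PR-UAS-bla HEK293T cells was scored by FRET fluorescence after overnight (16 hr) compound treatment.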
A short description of assay [19]: qHTS assay to identify small molecule agonists of the TGF-beta/Smad signaling pathway - cell viability counter screen (AID 1346829). Further: top concentration of the series differs between compounds; nearly all actives have a fitted effect of over 45% in size. The procedure, abridged: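 Here the cytotoxicity of library compounds is measured in SBE-bla HEK 293T cells treated for 5 hr, using CellTiter-Glo added to wells already read for the beta-lactamase reporter.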
Assay [20] can be described thus: Caspase-3/7 induction in CHO-K1 cells by small molecules, qHTS assay (AID 1346980). Further: nearly all actives have a fitted effect of over 15% in size. The procedure, abridged:
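Luminescent Caspase-Glo 3/7 read (30min, room temperature) quantified apoptosis induction. Cells were wild-type CHO-K1, treated with compound for 17hr at 37 C and 5% CO2.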

Structures are written as SMILES. Where “and” joins values, the source holds several entries; their conditions need not be identical. Equal entries are not always repeated. Results filed as inconclusive are left out. Some structures have more than one record in an assay (separate samples or runs), and their calls can disagree. Calls of active or inactive are those of the source. Unless noted, the call rests on the fitted dose curve; in most records, active means well fitted curve in the direction sought with a large enough effect in the repeat runs; inconclusive means weak or mixed curves; inactive means no such curve, though single readings can be large; an effect the other way counts as inactive or inconclusive.
On the % scale 0 is the no-effect control and ±100 the full control effect.

Sequence of Progesterone receptor (Homo sapiens) (P06401 whole entry, looked up): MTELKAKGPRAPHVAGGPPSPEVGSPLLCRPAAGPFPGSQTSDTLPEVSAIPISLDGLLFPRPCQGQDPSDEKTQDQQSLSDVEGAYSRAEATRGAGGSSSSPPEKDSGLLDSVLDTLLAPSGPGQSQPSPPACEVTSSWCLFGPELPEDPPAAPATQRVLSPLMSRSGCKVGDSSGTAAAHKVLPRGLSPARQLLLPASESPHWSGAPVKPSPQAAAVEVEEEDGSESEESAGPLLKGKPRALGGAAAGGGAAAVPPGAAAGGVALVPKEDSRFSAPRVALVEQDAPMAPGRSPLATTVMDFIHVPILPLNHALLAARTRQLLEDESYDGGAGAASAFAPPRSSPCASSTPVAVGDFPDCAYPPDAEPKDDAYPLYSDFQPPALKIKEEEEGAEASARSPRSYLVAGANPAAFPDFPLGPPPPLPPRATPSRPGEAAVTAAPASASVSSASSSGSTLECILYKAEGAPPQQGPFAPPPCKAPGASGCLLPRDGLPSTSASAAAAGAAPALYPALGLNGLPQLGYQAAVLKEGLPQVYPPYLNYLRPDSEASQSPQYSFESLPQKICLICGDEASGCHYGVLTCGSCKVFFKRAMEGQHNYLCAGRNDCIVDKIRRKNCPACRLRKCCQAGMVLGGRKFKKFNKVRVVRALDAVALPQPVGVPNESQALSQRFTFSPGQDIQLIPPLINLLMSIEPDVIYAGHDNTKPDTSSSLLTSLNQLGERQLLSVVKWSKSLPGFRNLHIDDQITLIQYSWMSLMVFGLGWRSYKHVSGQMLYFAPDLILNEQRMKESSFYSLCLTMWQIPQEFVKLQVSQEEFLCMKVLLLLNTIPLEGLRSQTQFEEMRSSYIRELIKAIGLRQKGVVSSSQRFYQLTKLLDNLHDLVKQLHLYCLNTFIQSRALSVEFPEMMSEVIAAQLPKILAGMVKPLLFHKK
Sequence of Thyrotropin-releasing hormone receptor (Homo sapiens) (P34981 whole entry, looked up): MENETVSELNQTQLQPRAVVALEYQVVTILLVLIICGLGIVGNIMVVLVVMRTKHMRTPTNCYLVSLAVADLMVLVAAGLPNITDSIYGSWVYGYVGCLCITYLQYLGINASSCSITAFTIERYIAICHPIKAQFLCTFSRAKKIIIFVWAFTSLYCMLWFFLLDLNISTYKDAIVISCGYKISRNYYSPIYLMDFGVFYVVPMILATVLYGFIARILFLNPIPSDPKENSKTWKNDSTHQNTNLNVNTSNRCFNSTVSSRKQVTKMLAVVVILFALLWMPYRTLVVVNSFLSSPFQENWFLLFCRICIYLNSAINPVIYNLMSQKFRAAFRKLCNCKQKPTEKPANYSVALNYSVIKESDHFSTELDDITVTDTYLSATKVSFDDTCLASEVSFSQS
Sequence of Nuclear receptor subfamily 1 group I member 2 (Rattus norvegicus) (Q9R1A7 whole entry, looked up): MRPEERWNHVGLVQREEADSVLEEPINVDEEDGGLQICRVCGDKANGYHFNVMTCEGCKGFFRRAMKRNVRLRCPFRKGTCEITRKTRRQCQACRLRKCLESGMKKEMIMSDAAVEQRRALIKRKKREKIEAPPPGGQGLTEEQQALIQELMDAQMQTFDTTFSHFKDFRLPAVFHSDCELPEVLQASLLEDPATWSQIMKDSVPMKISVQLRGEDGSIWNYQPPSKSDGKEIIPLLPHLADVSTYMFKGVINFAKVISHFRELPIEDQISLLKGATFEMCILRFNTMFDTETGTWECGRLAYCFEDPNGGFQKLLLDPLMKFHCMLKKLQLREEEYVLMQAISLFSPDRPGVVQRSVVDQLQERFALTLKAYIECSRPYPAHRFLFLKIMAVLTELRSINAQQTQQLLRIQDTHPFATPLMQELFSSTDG
Sequence of Thyrotropin receptor (Homo sapiens) (P16473 whole entry, looked up): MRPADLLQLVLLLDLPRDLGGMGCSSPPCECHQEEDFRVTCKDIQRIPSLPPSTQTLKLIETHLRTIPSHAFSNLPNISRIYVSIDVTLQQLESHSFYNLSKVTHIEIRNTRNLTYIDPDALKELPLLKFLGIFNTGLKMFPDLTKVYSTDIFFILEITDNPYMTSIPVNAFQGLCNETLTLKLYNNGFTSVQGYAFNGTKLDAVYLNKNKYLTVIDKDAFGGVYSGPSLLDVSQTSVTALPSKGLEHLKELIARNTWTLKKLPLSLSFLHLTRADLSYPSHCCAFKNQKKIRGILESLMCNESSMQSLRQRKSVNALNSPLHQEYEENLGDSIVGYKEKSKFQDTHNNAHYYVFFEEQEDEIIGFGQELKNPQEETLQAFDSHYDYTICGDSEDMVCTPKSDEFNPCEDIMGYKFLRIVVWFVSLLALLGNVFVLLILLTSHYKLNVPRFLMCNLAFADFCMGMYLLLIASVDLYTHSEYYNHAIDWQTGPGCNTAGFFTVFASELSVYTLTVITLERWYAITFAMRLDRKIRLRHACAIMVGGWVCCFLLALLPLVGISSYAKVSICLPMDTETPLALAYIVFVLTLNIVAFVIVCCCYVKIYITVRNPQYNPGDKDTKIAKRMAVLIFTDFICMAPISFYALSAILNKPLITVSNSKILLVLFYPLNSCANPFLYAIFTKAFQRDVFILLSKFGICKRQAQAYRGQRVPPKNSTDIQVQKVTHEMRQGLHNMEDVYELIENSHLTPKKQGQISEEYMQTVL

With `CCN1CCCC1=O`, the outcome in assay [1], in [6] and in assay [7] was inactive. Further, the Potency entry in assay [2], in assay [3], in [4], in assay [5], in assay [8] and in assay [9] was “inactive” throughout. The Potency entry in assay [10], in assay [11], in assay [12], in assay [13], in assay [15] and in assay [16] was “inactive” in each case. Moreover, in [14], the max activation is 3.15% (inactive).

For the compound `NC(N)=NC(N)=NCCc1ccccc1`, the compound was called inactive in assay [1], in assay [6] and in assay [20]. The Potency entry in assay [2], in assay [17], in assay [18], in assay [5], in assay [19] and in assay [10] was “inactive” throughout. Besides, the Potency result in [11], in [12], in [13], in assay [15] and in assay [16] was “inactive” throughout. The max activation in [14] is -11.7% (inactive) and -9.14% (inactive).

With `Cc1cccc(C)c1O`, the Potency entry in [2], in [17], in [18], in assay [3], in assay [4] and in assay [5] was “inactive” throughout. Moreover, the Potency entry in [19], in [8], in assay [10], in assay [11], in assay [12] and in [13] was “inactive” each time. The call in assay [6] and in assay [7] was inactive.

`O=C1OC(c2ccc(O)cc2)(c2ccc(O)cc2)c2ccccc21`: the outcome in assay [1] and in [6] was inactive. The Potency result in assay [2], in [17], in assay [3], in [5], in assay [10] and in assay [12] was “inactive” throughout. The Potency in assay [18] was 24.3 µM (active); in [11] it was 30.4 µM (active) and inactive; in assay [13], 48.2 µM (active) and 27.3 µM (active) and 23.7 µM (active).

Take `C#C[C@]1(O)CC[C@H]2[C@@H]3CCC4=CC(=O)CC[C@@H]4[C@H]3CC[C@@]21CC`: the call in assay [1], in assay [6] and in [20] was inactive. Further, the Potency result in assay [2], in assay [18], in assay [3], in [5], in assay [10] and in assay [12] was “inactive” throughout. Moreover, the Potency result in assay [15] and in assay [16] was “inactive” throughout. Moreover, the Potency result in assay [11] was “inactive and 54.5 µM (active)”; in assay [13], 8.65 µM (active) and 54.5 µM (active) and 24.3 µM (active). Also, the max activation in assay [14] was -1.1% (inactive).

With `Nc1cccc(N)c1`, the Potency result in assay [2], in assay [3], in assay [4], in [5], in assay [8] and in [10] was “inactive” in each case. Also, the Potency result in assay [11] and in assay [12] was “inactive” in each case. For the same compound, the call in [6], in assay [7] and in [20] was inactive. Moreover, the Potency in assay [13] is 54.4 µM (active) and inactive.

For the compound `CCCCOCCOCCSC#N`, the outcome in assay [1], in [6] and in [7] was inactive. In addition, the Potency result in [2], in assay [3], in assay [4], in [5], in assay [19] and in assay [8] was “inactive” throughout. For the same compound, the Potency result in assay [9], in assay [10], in assay [11] and in assay [12] was “inactive” each time. For the same compound, the Potency in assay [13] was 32.3 µM (active) and 26.8 µM (active).
